This passage reports outcome and AC50 results from PubChem BioAssay (EPA / NIEHS).

In experiment [1] the target is Transcription factor E2F1 (Homo sapiens) (UniProt Q01094). Nature of the experiment: ATG_E2F_CIS: Attagene CIS-FACTORIAL HepG2 Assay for human E2F Transcription Factor 1 (AID 2282935). To be noted: HepG2 Attagene cis-reporter, E2F reporter RNA transcripts; actives raise or lower the signal. In a few lines:
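Cis-element reporter mRNA induction in transiently transfected HepG2, 24 h exposure. Activity fitted in both directions relative to DMSO negative control.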

Experiment [2] is described as follows: ATG_E_Box_CIS: Attagene CIS-FACTORIAL HepG2 Assay for human Enhancer Box (E-box) (AID 2282936). Particulars: HepG2 E-box cis-reporter transcription, actives raise or lower the signal. In a few lines:
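Cells: HepG2 (human liver), transient MRTU transfection. Exposure 24 h. RNA → oligo(dT) RT → PCR → 6-FAM label → HpaI → CE. Activity fitted both directions relative to DMSO.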

Experiment [3] can be described thus: ATG_M_61_CIS: Attagene CIS-FACTORIAL HepG2 Assay for M61 Transcription Factor (Internal Marker) (AID 2282937). To be noted: HepG2 Attagene CIS-FACTORIAL M61 internal marker reporter; actives raise or lower the signal. In a few lines:
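This endpoint serves as an internal background control within a multiplexed HepG2 cis-reporter panel. Cells are exposed for 24 h; reporter mRNA is amplified, fluorescently labelled and sized by capillary electrophoresis, with DMSO as negative control.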

Experiment [4] is described as follows: ATG_EGR_CIS: Attagene CIS-FACTORIAL HepG2 Assay for human Early Growth Response 1 (EGR1) (AID 2282938). To be noted: HepG2 Attagene CIS-FACTORIAL EGR reporter mRNA; actives raise or lower the signal. In a few lines:
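HepG2, transient MRTU transfection (cis promoters), 24 h compound. RNA → RT (oligo-dT) → PCR → 6-FAM labelling → HpaI cut → CE fluorescence. Bidirectional fit, DMSO baseline.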

A short description of experiment [5]: ATG_M_19_CIS: Attagene CIS-FACTORIAL HepG2 Assay for M19 Transcription Factor (Internal Marker) (AID 2282939). Particulars: HepG2 Attagene CIS-FACTORIAL M19 internal marker reporter; actives raise or lower the signal. In a few lines: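 HepG2, MRTU transient transfection, 24 h dosing. Total RNA → RT-PCR → 6-FAM primer extension → HpaI digest → CE fluorescence. Bidirectional curve fit, DMSO negative control.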

Experiment [6] can be described thus: ATG_ERE_CIS: Attagene CIS-FACTORIAL HepG2 Assay for Estrogen Response Element (ERE) (AID 2282940). To be noted: HepG2 ERE cis-reporter, Attagene RNA transcript; actives raise or lower the signal. In a few lines: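 After a 24 h chemical treatment, RNA from reporter-transfected HepG2 cells is reverse-transcribed, PCR-amplified and fluorescently labelled. Fragments separated by capillary electrophoresis give reporter signal; DMSO serves as negative control.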

A short description of experiment [7]: ATG_Ets_CIS: Attagene CIS-FACTORIAL HepG2 Assay for human Erythroblast Transformation Specific (ETS) (AID 2282941). To be noted: HepG2 ETS cis-reporter transcription, actives raise or lower the signal. In a few lines:
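After transient cis-reporter transfection, HepG2 cells receive test chemical for 24 h. Reporter mRNA levels, measured by RT-PCR and capillary electrophoresis fluorescence, are analysed bidirectionally relative to the DMSO baseline.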

Experiment [8] concerns the target Hepatocyte nuclear factor 3-beta (Homo sapiens) (UniProt Q9Y261). Nature of the experiment: ATG_FoxA2_CIS: Attagene CIS-FACTORIAL HepG2 Assay for human Forkhead box A2 (FOXA2) (AID 2282942). To be noted: HepG2 cis-reporter transcription factor activity, 24 h; actives raise or lower the signal. In a few lines: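 Cells: HepG2, transient multiplex reporter transfection. Exposure 24 h. Detection: reporter-specific RT-PCR, fluorescent labelling, restriction digest, capillary electrophoresis. Analysis: bidirectional curve fit, DMSO as negative control.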

The nature of experiment [9]: ATG_FoxO_CIS: Attagene CIS-FACTORIAL HepG2 Assay for human Forkhead box O (FoxO) (AID 2282943). Particulars: HepG2 Attagene cis-reporter, FoxO element, mRNA; actives raise or lower the signal. In a few lines: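 HepG2, transient MRTU transfection (cis element, endogenous TFs). Dose 24 h. TriZol RNA → oligo(dT) RT → PCR → 6-FAM primer extension → HpaI cut → CE. Gain/loss vs DMSO.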

Experiment [10] can be described thus: ATG_GATA_CIS: Attagene CIS-FACTORIAL HepG2 Assay for human GATA Binding Protein (AID 2282944). To be noted: HepG2 GATA cis-element reporter, Attagene multiplex mRNA; actives raise or lower the signal. In a few lines: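 Cells: HepG2, transiently transfected with cis-regulated reporter transcription units. Exposure: 24 h. Detection: RT-PCR plus capillary electrophoresis of FAM-labeled fragments. Analysis: bidirectional, DMSO as baseline.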

Molecules are shown by their SMILES. Activity calls are given as the source filed them. The calls were made as follows: active = hit-call score of the fitted dose curve at least 0.9, where 1 is the maximum; inactive = score below 0.9.

Hepatocyte nuclear factor 3-beta (Homo sapiens), sequence (Q9Y261 whole entry, looked up): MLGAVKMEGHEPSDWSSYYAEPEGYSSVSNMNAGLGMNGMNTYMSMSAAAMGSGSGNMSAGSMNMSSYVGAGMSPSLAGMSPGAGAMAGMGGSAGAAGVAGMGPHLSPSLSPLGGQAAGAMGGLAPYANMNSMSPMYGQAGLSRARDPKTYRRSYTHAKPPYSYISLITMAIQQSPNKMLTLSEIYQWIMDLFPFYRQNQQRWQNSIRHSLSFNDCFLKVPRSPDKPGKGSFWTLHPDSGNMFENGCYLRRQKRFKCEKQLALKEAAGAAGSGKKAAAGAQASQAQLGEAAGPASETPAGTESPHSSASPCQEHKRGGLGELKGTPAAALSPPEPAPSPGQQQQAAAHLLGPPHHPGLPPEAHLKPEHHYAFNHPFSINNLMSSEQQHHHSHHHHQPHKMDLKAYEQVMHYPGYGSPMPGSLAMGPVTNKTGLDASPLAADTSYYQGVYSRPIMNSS
Transcription factor E2F1 (Homo sapiens), sequence (Q01094 whole entry, looked up): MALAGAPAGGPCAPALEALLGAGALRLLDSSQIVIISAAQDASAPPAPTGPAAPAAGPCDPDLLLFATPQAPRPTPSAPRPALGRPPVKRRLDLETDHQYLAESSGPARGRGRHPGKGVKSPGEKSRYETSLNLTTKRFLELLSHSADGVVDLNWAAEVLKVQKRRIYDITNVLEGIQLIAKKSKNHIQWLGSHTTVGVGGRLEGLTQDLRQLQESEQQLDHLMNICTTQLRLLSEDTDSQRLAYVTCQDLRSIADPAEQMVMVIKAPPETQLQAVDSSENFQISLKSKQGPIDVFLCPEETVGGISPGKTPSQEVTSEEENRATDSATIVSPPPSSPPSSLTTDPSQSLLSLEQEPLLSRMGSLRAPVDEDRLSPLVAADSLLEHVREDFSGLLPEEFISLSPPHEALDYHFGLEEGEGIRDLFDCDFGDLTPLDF

Take `C1COCO1`: the compound was called inactive in [1], in [2], in [3], in experiment [4], in experiment [5] and in experiment [6]. For the same compound, the call in [7], in experiment [8], in experiment [9] and in [10] was inactive.

In the case of `C=C/C(C)=C/C/C=C(\C)CCC=C(C)C`, the outcome in [1], in experiment [2], in [3], in [4], in [5] and in experiment [7] was inactive. Moreover, the call in [8], in experiment [9] and in experiment [10] was inactive. The AC50 in [6] is 56.8 µM (active).

For `C=COCC1CCC(COC=C)CC1` (stereo not given), the result in experiment [1], in experiment [2], in experiment [3], in [4], in experiment [5] and in experiment [6] was inactive. The result in experiment [7], in experiment [8], in experiment [9] and in experiment [10] was inactive.

On to `CCNC(=S)NCC`, for which the outcome in experiment [1], in experiment [2], in experiment [3], in [4], in experiment [5] and in [6] was inactive. In addition, the compound was classed as inactive in [7], in [8], in experiment [9] and in experiment [10].

Regarding `CC(=O)OC(C)(C)C1CC=C(C)CC1` (stereo not given), the outcome in experiment [1], in experiment [2], in experiment [3], in experiment [4], in experiment [5] and in [7] was inactive. The outcome in experiment [8], in experiment [9] and in experiment [10] was inactive. Further, the AC50 in [6] is 26.1 µM (active).

On to `CC1=CCC(C(C)(C)O)CC1` (stereo not given), for which the outcome in experiment [1], in experiment [2], in experiment [3], in experiment [4], in experiment [5] and in [6] was inactive. The compound was classed as inactive in experiment [7], in experiment [8], in experiment [9] and in experiment [10].

Regarding `CCCCCCCCSCc1cc(C)c(O)c(CSCCCCCCCC)c1`, the compound was called inactive in experiment [1], in experiment [2], in [3], in experiment [4], in experiment [5] and in experiment [6]. The call in experiment [7], in [8], in experiment [9] and in [10] was inactive.

Turning to `CCCCCCCCCCCCOC(C)=O`, the result in [1], in [2], in experiment [3], in experiment [4], in experiment [5] and in [6] was inactive. The outcome in [7], in [8], in experiment [9] and in [10] was inactive.

As for `C1=COCCC1`, the compound was classed as inactive in experiment [1], in [2], in experiment [3], in [4], in [5] and in experiment [6]. Moreover, the result in [7], in [8], in experiment [9] and in [10] was inactive.

With `CCCCCCCCCCCCOCCOS(=O)(=O)O`, the call in [1], in [2], in experiment [3], in experiment [4], in [5] and in [6] was inactive. Further, the outcome in [7], in [8], in [9] and in experiment [10] was inactive.

As for `Cc1cccc(O)c1`, the compound was classed as inactive in [1], in experiment [2], in experiment [3], in experiment [4], in experiment [5] and in experiment [6]. Moreover, the outcome in experiment [7], in [8], in experiment [9] and in [10] was inactive.

Turning to `CCC(C)C1CCCCC1=O` (stereo not given), the call in experiment [1], in [2], in experiment [3], in [4], in experiment [5] and in experiment [6] was inactive. Moreover, the compound was called inactive in experiment [7], in [8], in experiment [9] and in experiment [10].

For `N#CCCNCCC#N`, the call in [1], in [2], in [3], in [4], in [5] and in [6] was inactive. Moreover, the result in experiment [7], in experiment [8], in [9] and in experiment [10] was inactive.

With `CCCCC/C=C\C=C\C(=O)OCC`, the outcome in experiment [1], in [2], in [3], in experiment [5], in experiment [6] and in experiment [7] was inactive. For the same compound, the outcome in experiment [9] and in experiment [10] was inactive. Moreover, the concentration at half-maximal activity (AC50) is 58.3 µM (active) in [4] and 71.5 µM (active) in experiment [8].

In the case of `C/C=C(\C)C(=O)OC/C=C(\C)CCC=C(C)C`, the call in experiment [1], in [2], in [3], in experiment [4], in experiment [5] and in experiment [7] was inactive. The call in experiment [8], in [9] and in experiment [10] was inactive. In addition, the AC50 in experiment [6] is 39 µM (active).

Take `CCO[Si](CCC#N)(OCC)OCC`: the compound was classed as inactive in experiment [1], in experiment [2], in [3], in experiment [4], in [5] and in experiment [6]. In addition, the result in experiment [7], in experiment [8], in experiment [9] and in [10] was inactive.

For `CC(=O)CCc1ccc(O)cc1`, the compound was called inactive in experiment [1], in experiment [2], in [3], in [4], in [5] and in [6]. The compound was called inactive in [7], in experiment [8], in [9] and in [10].

For the compound `CC1=CCC(=C(C)C)CC1`, the compound was classed as inactive in experiment [1], in experiment [2], in experiment [3], in experiment [4], in [5] and in experiment [7]. Moreover, the compound was called inactive in experiment [8], in [9] and in [10]. The half-maximal activity concentration (AC50) in experiment [6] is 60 µM (active).
